# Measurements from article PMC10812921, “Transcriptional Coactivator BOB1 (OBF1, OCA-B) Modulates the Specificity of DNA Recognition by the POU-Domain Factors OCT1 and OCT2 in a Monomeric Configuration”.
# Tests used:
# POU1 (OCT1 POU domain) = POU1 (OCT1 POU domain) (human, UniProt P14859 260-458); experiment: EMSA-SELEX-seq; no BOB1; 20 mM Tris-HCl pH 7.6, 140 mM NaCl, 10% glycerol, 0.5 mM EDTA, 0.05% Triton X-100, 0.1 mg/mL BSA, 0.1 mg/mL poly(dI-dC), 5 mM DTT, room temperature, 20 min; high values mean tight binding; details: protein: recombinant; dsDNA, one strand shown
# How it was run: (§1)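 In this selection, tagged POU-domain proteins from E. coli BL21, purified under denaturing conditions and renatured, were bound to a PCR-amplified double-stranded random 35-nt library with or without coactivator protein. Reactions held 30 ng protein, 300 ng library and, where used, 28 ng coactivator protein in 20 μL Tris–HCl pH 7.6 binding buffer for 20 min at RT. Complex bands were cut from native 6% PAGE, eluted and PCR-amplified over four rounds, then Illumina-sequenced, and binding preference is the percentage of sequenced 8-mers matching a motif pattern.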
# POU2 (OCT2 POU domain) = target: T1, POU2 (OCT2 POU domain) (human, UniProt P09086 175-386); experiment: as above; details: protein: recombinant; dsDNA, one strand shown
# T1 sequence: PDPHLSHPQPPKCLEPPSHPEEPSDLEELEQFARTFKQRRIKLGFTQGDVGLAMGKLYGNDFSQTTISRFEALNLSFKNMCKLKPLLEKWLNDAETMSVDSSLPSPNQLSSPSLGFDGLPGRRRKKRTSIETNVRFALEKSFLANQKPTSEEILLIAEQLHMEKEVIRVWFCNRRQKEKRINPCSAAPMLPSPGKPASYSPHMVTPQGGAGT
# How it was run: as §1
# [1] = target: POU1 (OCT1 POU domain);BOB1 (OBF1, OCA-B) (human;human, UniProt P14859;Q16633 260-458;1-256, |); experiment: EMSA-SELEX-seq; with BOB1 (ternary complex band); 20 mM Tris-HCl pH 7.6, 140 mM NaCl, 10% glycerol, 0.5 mM EDTA, 0.05% Triton X-100, 0.1 mg/mL BSA, 0.1 mg/mL poly(dI-dC), 5 mM DTT, room temperature, 20 min; high values mean tight binding; details: protein: recombinant;recombinant; copies: 1;1; dsDNA, one strand shown
# How it was run: as §1
# [2] = target: T2, POU2 (OCT2 POU domain);BOB1 (OBF1, OCA-B) (human;human, UniProt P09086;Q16633 175-386;1-256, |); experiment: as above; details: protein: recombinant;recombinant; copies: 1;1; dsDNA, one strand shown
# T2 sequence 1: T1 sequence
# T2 sequence 2: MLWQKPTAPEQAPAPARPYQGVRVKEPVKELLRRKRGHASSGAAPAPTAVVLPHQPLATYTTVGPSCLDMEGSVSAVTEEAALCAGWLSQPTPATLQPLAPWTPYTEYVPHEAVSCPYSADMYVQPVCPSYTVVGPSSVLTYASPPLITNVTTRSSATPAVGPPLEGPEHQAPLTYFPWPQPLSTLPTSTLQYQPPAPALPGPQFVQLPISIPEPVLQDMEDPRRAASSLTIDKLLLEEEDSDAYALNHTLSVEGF
# How it was run: as §1
# POU1 (OCT1 POU domain), sequence (P14859 260-458): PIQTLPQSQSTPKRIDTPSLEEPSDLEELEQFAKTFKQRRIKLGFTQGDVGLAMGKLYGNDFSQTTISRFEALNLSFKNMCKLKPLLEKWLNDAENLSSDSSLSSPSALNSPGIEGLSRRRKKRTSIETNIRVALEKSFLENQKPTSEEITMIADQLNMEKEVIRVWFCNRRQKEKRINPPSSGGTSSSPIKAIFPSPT
Sequence,binding signal (POU1 (OCT1 POU domain)),binding signal (POU2 (OCT2 POU domain)),binding signal [1],binding signal [2]
AAGTGAAT,0.105 % of ANNNNAAN 8-mers,0.123 % of ANNNNAAN 8-mers,0.0796 % of ANNNNAAN 8-mers,0.0669 % of ANNNNAAN 8-mers
AATTAAAT,0.333 % of ANNNNAAN 8-mers,0.39 % of ANNNNAAN 8-mers,0.19 % of ANNNNAAN 8-mers,0.173 % of ANNNNAAN 8-mers
ACCATAAA,0.0625 % of ANNNNAAN 8-mers,0.0662 % of ANNNNAAN 8-mers,0.0304 % of ANNNNAAN 8-mers,0.0264 % of ANNNNAAN 8-mers
AGAGCAAT,0.0355 % of ANNNNAAN 8-mers,0.0443 % of ANNNNAAN 8-mers,0.0332 % of ANNNNAAN 8-mers,0.0363 % of ANNNNAAN 8-mers
AGCCGAAA,0.0191 % of ANNNNAAN 8-mers,0.0247 % of ANNNNAAN 8-mers,0.0238 % of ANNNNAAN 8-mers,0.0198 % of ANNNNAAN 8-mers
ATACGAAC,0.0343 % of ANNNNAAN 8-mers,0.0345 % of ANNNNAAN 8-mers,0.032 % of ANNNNAAN 8-mers,0.0347 % of ANNNNAAN 8-mers
AGAACAAT,0.0378 % of ANNNNAAN 8-mers,0.0414 % of ANNNNAAN 8-mers,0.0293 % of ANNNNAAN 8-mers,0.038 % of ANNNNAAN 8-mers
AGAAGAAT,0.0515 % of ANNNNAAN 8-mers,0.0737 % of ANNNNAAN 8-mers,0.0597 % of ANNNNAAN 8-mers,0.0603 % of ANNNNAAN 8-mers
ATCTGAAA,0.0374 % of ANNNNAAN 8-mers,0.046 % of ANNNNAAN 8-mers,0.0472 % of ANNNNAAN 8-mers,0.0545 % of ANNNNAAN 8-mers
AGCAGAAT,0.0435 % of ANNNNAAN 8-mers,0.0621 % of ANNNNAAN 8-mers,0.0511 % of ANNNNAAN 8-mers,0.0561 % of ANNNNAAN 8-mers
ACATAAAT,0.23 % of ANNNNAAN 8-mers,0.251 % of ANNNNAAN 8-mers,0.117 % of ANNNNAAN 8-mers,0.177 % of ANNNNAAN 8-mers
AGTAGAAT,0.0717 % of ANNNNAAN 8-mers,0.0892 % of ANNNNAAN 8-mers,0.0578 % of ANNNNAAN 8-mers,0.0826 % of ANNNNAAN 8-mers
ATCTCAAA,0.0435 % of ANNNNAAN 8-mers,0.0443 % of ANNNNAAN 8-mers,0.0574 % of ANNNNAAN 8-mers,0.038 % of ANNNNAAN 8-mers
AGGCGAAC,0.0183 % of ANNNNAAN 8-mers,0.0247 % of ANNNNAAN 8-mers,0.0207 % of ANNNNAAN 8-mers,0.0305 % of ANNNNAAN 8-mers
ACACTAAC,0.0137 % of ANNNNAAN 8-mers,0.0132 % of ANNNNAAN 8-mers,0.0117 % of ANNNNAAN 8-mers,0.014 % of ANNNNAAN 8-mers
ACGGTAAC,0.0164 % of ANNNNAAN 8-mers,0.0259 % of ANNNNAAN 8-mers,0.0144 % of ANNNNAAN 8-mers,0.0239 % of ANNNNAAN 8-mers
AGGGTAAT,0.186 % of ANNNNAAN 8-mers,0.279 % of ANNNNAAN 8-mers,0.12 % of ANNNNAAN 8-mers,0.129 % of ANNNNAAN 8-mers
ACATAAAA,0.103 % of ANNNNAAN 8-mers,0.114 % of ANNNNAAN 8-mers,0.073 % of ANNNNAAN 8-mers,0.0925 % of ANNNNAAN 8-mers
AATGAAAT,0.139 % of ANNNNAAN 8-mers,0.157 % of ANNNNAAN 8-mers,0.14 % of ANNNNAAN 8-mers,0.121 % of ANNNNAAN 8-mers
AGCCCAAA,0.0164 % of ANNNNAAN 8-mers,0.0207 % of ANNNNAAN 8-mers,0.0156 % of ANNNNAAN 8-mers,0.0157 % of ANNNNAAN 8-mers
AGTTGAAC,0.0259 % of ANNNNAAN 8-mers,0.0253 % of ANNNNAAN 8-mers,0.0258 % of ANNNNAAN 8-mers,0.0338 % of ANNNNAAN 8-mers
ATAGGAAC,0.0339 % of ANNNNAAN 8-mers,0.0449 % of ANNNNAAN 8-mers,0.0375 % of ANNNNAAN 8-mers,0.0545 % of ANNNNAAN 8-mers
ATTTAAAA,0.303 % of ANNNNAAN 8-mers,0.299 % of ANNNNAAN 8-mers,0.178 % of ANNNNAAN 8-mers,0.137 % of ANNNNAAN 8-mers
ACCCGAAG,0.0126 % of ANNNNAAN 8-mers,0.0109 % of ANNNNAAN 8-mers,0.0129 % of ANNNNAAN 8-mers,0.0132 % of ANNNNAAN 8-mers
AACATAAT,0.134 % of ANNNNAAN 8-mers,0.174 % of ANNNNAAN 8-mers,0.0515 % of ANNNNAAN 8-mers,0.071 % of ANNNNAAN 8-mers
ACTGTAAC,0.0175 % of ANNNNAAN 8-mers,0.0224 % of ANNNNAAN 8-mers,0.0203 % of ANNNNAAN 8-mers,0.0165 % of ANNNNAAN 8-mers
AAAGTAAA,0.0988 % of ANNNNAAN 8-mers,0.0714 % of ANNNNAAN 8-mers,0.114 % of ANNNNAAN 8-mers,0.0759 % of ANNNNAAN 8-mers
AACAGAAA,0.042 % of ANNNNAAN 8-mers,0.0409 % of ANNNNAAN 8-mers,0.0355 % of ANNNNAAN 8-mers,0.033 % of ANNNNAAN 8-mers
ACCTCAAT,0.0202 % of ANNNNAAN 8-mers,0.0196 % of ANNNNAAN 8-mers,0.025 % of ANNNNAAN 8-mers,0.0289 % of ANNNNAAN 8-mers
